Source: PubChem BioAssay (National Center for Advancing Translational Sciences (NCATS))
Sampled rows, rich in hits. Any-hit rate of the full collection: about 8%.
HCMV antiviral: blocks human cytomegalovirus replication; HFF cells, HCMV-luciferase reporter, 72 h; hits give low values; activity change, negative = inhibition, % at 57.5 µM; 410,000 compounds, 4.5% hits; AID 1259415; in the data active means activity change below about -60%; inconclusive means no clear call, values can overlap the other calls; inactive means above about -39%; further: on the % scale 0 is the no-effect control and ±100 the full control effect
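Two compound doses tested in HFFs infected with HCMV-luciferase, MOI 1 PFU/cell, 72 h at 37C. Lysate luminescence read with OneGlo; data normalized against buffer-only and 10uM Salinomycin inhibitor controls.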
HCV inh: inhibitors of hepatitis C virus infection. Huh7.5.1 HCVcc-Cre infection, luciferase reporter, 44 h. 340,000 compounds, 3.4% hits. Potency, µM (titrated, usually from 41.8 µM), for inactives: at the top dose activity change, negative = inhibition, most hits filed as inhibitors; active means well fitted inhibition curve with a large enough effect; inconclusive means small, poorly fitted or top-dose-only effect, or another doubt; inactive means no such curve, though single readings can be large or run the other way; further: potency means the concentration at half of the fitted maximal effect; on the % scale 0 is the no-effect control and ±100 the full control effect
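1,000 cells/well; 4 h culture; + compound; + HCVcc-Cre (~0.5 moi); 44 h; luciferase substrate, RT 15 min; read 15 sec.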
FMDV antiviral: antivirals against foot and mouth disease virus | AID 1159524 | Potency, µM (top dose mostly 57.9 µM), inactives show at the top dose activity change, negative = inhibition, hits mostly inhibitors | 410,000 compounds, 1.2% hits | FMDV antiviral cell-based qHTS; calls by dose curve; tested in HEK293T cells; further: read-out not given here; potency means the concentration at half of the fitted maximal effect; on the % scale 0 is the no-effect control and ±100 the full control effect; nearly all actives have a fitted effect of over 45% in size
Marburg entry inh: inhibitors of Marburg virus binding or cell entry. Marburg virus pseudotyped entry inhibition, cell reporter. Potency, µM (highest dose often 37.8 µM), without a hit: top-dose activity change, negative = inhibition, actives largely listed as inhibitors. 300,000 compounds, 1.8% hits. AID 540276; calls by dose curve; tested in HEK293 cells; further: potency means the concentration at half of the fitted maximal effect; on the % scale 0 is the no-effect control and ±100 the full control effect
SARS PLpro yeast: inhibitors of SARS-CoV papain-like protease in yeast; S. cerevisiae expressing SARS-CoV PLpro, growth rescue; Potency, µM (top dose mostly 32.9 µM), for the others: at the top dose activity, positive = growth rescue, most hits filed as activators; 330,000 compounds, 0.19% hits; AID 485353; calls by dose curve; further: potency means the concentration at half of the fitted maximal effect; 0% is about no effect; nearly all actives have a fitted effect of over 55% in size
Lassa entry inh: Lassa virus entry inhibition | Lassa virus pseudotype entry inhibition, cell reporter | 300,000 compounds, 1.2% hits | Potency, µM (series often up to 37.9 µM), for inactives: top-dose activity change, negative = inhibition, most hits filed as inhibitors; calls by dose curve; tested in HEK293 cells; further: potency means the concentration at half of the fitted maximal effect; on the % scale 0 is the no-effect control and ±100 the full control effect; nearly all actives have a fitted effect of over 50% in size
An asterisk follows results filed as active; u = inconclusive; x = not tested or not shown; [ ] = dose if it differs, or a comment.

SMILES	HCMV antiviral	HCV inh	FMDV antiviral	Marburg entry inh	SARS PLpro yeast	Lassa entry inh
O=C(Cn1nc(-c2ccccc2)nc(Cc2ccccc2)c1=O)Nc1ccccc1	-8	x	5%	x	x	-5%[46.1 µM]
CCOc1ccc(N(CC(=O)NCC2CCCO2)C(=O)CCC(=O)Nc2nccs2)cc1 (stereo not given)	-26	22µM*	-14%	0%	0%	u
CC(=O)c1ccc2c3c(cc(C)c2c1)CCCC3	-66*	11µM*	24%	-3%[46.1 µM]	x	6%[46.1 µM]
Oc1ccccc1CN1CCCN(Cc2ccccc2O)C1	16	8.9µM*	3%	1.5µM*	x	7.3µM*
COc1ccc(/C=N/NC(=O)c2cc(-c3ccccc3)nc3ccccc23)cc1O	-15	-13%	-13%	13µM*	-1%	-23%[46.1 µM]
CCOc1c(Cl)cc(C(=O)NCCN2CCCCC2)cc1Cl	9	10µM*	-8%	u	17%	-14%
COc1cc(-c2nc(C)cnc2C)cc2c1OCCN(C(=O)Cc1cc(OC)c(OC)c(OC)c1)C2	x	x	-5%	x	x	x
CCOC(=O)CNC(c1ccccc1)c1cc(Br)ccc1NC(=O)c1cccc(Cl)c1 (stereo not given)	-29	x	-11%	x	x	u
Cc1ccccc1Oc1cc(-n2ncc(Cl)c(Cl)c2=O)ncn1	-105*	u	4.5µM*	u	-86%	u
O=C(NCc1ccc(C(F)(F)F)cc1)c1ccc(-c2ccc(F)c(F)c2)c2ccoc12	1	x	-24%	x	x	x
O=C(O)CCCCCCNS(=O)(=O)c1ccccc1	6	1%	-10%	7%	12%	-5%
Cc1c2cnn(CC(=O)N3CCN(c4ccc(F)cc4)CC3)c(=O)c2c(C)n1Cc1ccccc1F	-18	x	u	1%[46.1 µM]	x	-6%[46.1 µM]
COc1ccccc1N(C(=O)c1snc(C(N)=O)c1N)C(C(=O)NC1CCCCC1)c1cccc(OC)c1OC (stereo not given)	u	u	-25%	u	2%	u
COc1ccc(NC(=O)c2ccc3c(=O)n4nc(Nc5ccccc5C)sc4nc3c2)cc1Cl	2	x	-24%	x	x	-7%[46.1 µM]
CC(C)CC(=O)Nc1ccccc1N1CCCC1	-78*	1%	-23%	4%	27%	-2%
CCc1nn(CC(=O)Nc2ccc(C)c(F)c2)c(=O)c2cc3cc(C)ccc3n12	-1	x	29%	u	x	5%[46.1 µM]
O=C1CCC[C@H]2[C@@H](Cc3ccccc3)[C@H](N(Cc3ccccc3)Cc3ccccc3)CC[C@]23CCCN13	-24	x	x	x	x	x
O/C=c1\ccc2cccc3nc(C(F)(F)F)nc1c23	-26	u	13µM*	u	0%	-3%
NS(=O)(=O)c1ccc(CCNc2ncnc3c2c(-c2ccccc2)cn3-c2ccc(F)cc2)cc1	-12	11µM*	16µM*	u	-4%	u
CC(=O)c1c(C)[nH]c(C(=O)N2CCN(c3cc(Cl)ccc3C)CC2)c1C	13	u	u	7.3µM*	3%	6.5µM*
CS(=O)(=O)Nc1ccc(C2=NN(C(=O)c3ccco3)C(c3cccc(F)c3)C2)cc1 (stereo not given)	u	u	-14%	11µM*	1%	u
Cc1ccc(CNc2nc(C)c(-c3ccn(CCN4CCOCC4)n3)s2)o1	x	x	-12%	x	x	x
COc1ccc(NC(=O)c2cc(C(C)C)on2)c(OC)c1	-5	-24%	40%	x	-13%	x
CCCCNC(=O)CSc1nc(-c2ccc(OC)cc2)cc(C(F)(F)F)n1	-10	x	-22%	u	x	27%[46.1 µM]
COc1ccc(/C=N/Nc2nc(N3CCCC3)nc(N3CCCC3)n2)c(OC)c1OC	8	u	-29%	u	-11%	1%
SMILES	HCMV antiviral	HCV inh	FMDV antiviral	Marburg entry inh	SARS PLpro yeast	Lassa entry inh
NC(=O)c1ccsc1NC(=O)COC(=O)Cc1c[nH]c2ccccc12	-1	u	20µM*	-13%	4%	u
Cc1ccc(-c2c3c(=O)n(C)c(=O)n(C)c3c3n2-c2ccccc2NC3c2ccc(C)cc2O)cc1 (stereo not given)	-96*	x	-26%	u	x	8%[46.1 µM]
COc1ccc(C(=O)N2CCN(Cc3ccc4c(c3)OCO4)CC2)cc1[N+](=O)[O-]	-83*	u	-15%	u	0%	u
CC1CCc2onc(C(=O)N3CCN(c4ccc(Cl)cc4)CC3)c2C1 (stereo not given)	-74*	x	-25%	x	x	-26%[46.1 µM]
CN(C)CCNC(=O)c1ccc(-n2c(-c3ccccc3)cc3c2CCCC3)cc1	-92*	x	-9%	x	x	u
COc1ccccc1CC(=O)Nc1sc2c(c1C(N)=O)CCCC2	48	20µM*	-14%	-20%[46.1 µM]	6%	u
